These results are taken from the supplement of paper PMC9492666.

Counter-ions that a name gives are not always drawn.
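Also: viability read by CCK-8 kit in 96-well plates, part of a combination screen pairing lipid-metabolism-targeting compounds with erastin.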

This assay has as its system HCC1937. The assay can be described thus: relative cell viability, compound + erastin, vs DMSO (fraction of DMSO control); higher = less growth inhibition. Particulars: 72 h.
As to `O=P(O)(O)OC(CO)CO` [β-Glycerol phosphate disodium salt pentahydrate] + CCOc1ccccc1-n1c(C(C)N2CCN(C(=O)COc3ccc(Cl)cc3)CC2)nc2ccccc2c1=O [erastin], the relative cell viability was found to be 0.614.
For `CC[C@H](C)C(=O)O[C@H]1C[C@@H](C)C=C2C=C[C@H](C)[C@H](CC[C@@H]3C[C@@H](O)CC(=O)O3)[C@H]21` [Lovastatin] + CCOc1ccccc1-n1c(C(C)N2CCN(C(=O)COc3ccc(Cl)cc3)CC2)nc2ccccc2c1=O [erastin], the relative cell viability turned out to be 0.804.
To `Nc1cccc(S(=O)(=O)N2CCCN(S(=O)(=O)c3ccc4c(c3)OCCO4)CC2)c1` + CCOc1ccccc1-n1c(C(C)N2CCN(C(=O)COc3ccc(Cl)cc3)CC2)nc2ccccc2c1=O [erastin] belongs 0.817.
To `c1cc(-c2cnn3cc(-c4ccc(OCCN5CCCCC5)cc4)cnc23)ccn1` [Dorsomorphin] + CCOc1ccccc1-n1c(C(C)N2CCN(C(=O)COc3ccc(Cl)cc3)CC2)nc2ccccc2c1=O [erastin] belongs 0.137; to `COP(=O)(OC)OC(c1ccc(Cl)cc1)P(=O)(OC)OC` (stereo not given) [Mifobate] + CCOc1ccccc1-n1c(C(C)N2CCN(C(=O)COc3ccc(Cl)cc3)CC2)nc2ccccc2c1=O [erastin], 0.875.
With `O=C(c1ccc(-c2nc3ccc(F)cc3o2)cc1)N1CCN(C(=O)C2(O)CC2)CC1` + CCOc1ccccc1-n1c(C(C)N2CCN(C(=O)COc3ccc(Cl)cc3)CC2)nc2ccccc2c1=O [erastin] the figure was 0.588.
As to `N#Cc1ccc(Oc2cccc(NC(=O)Nc3ccc(Cl)c(C(F)(F)F)c3)c2)cc1` + CCOc1ccccc1-n1c(C(C)N2CCN(C(=O)COc3ccc(Cl)cc3)CC2)nc2ccccc2c1=O [erastin], the relative cell viability stood at 0.0713.
For `CC(C)=CCC[C@](C)(O[C@@H]1O[C@H](CO)[C@@H](O)[C@H](O)[C@H]1O)[C@H]1CC[C@]2(C)[C@@H]1[C@H](O)C[C@@H]1[C@@]3(C)CC[C@H](O[C@@H]4O[C@H](CO)[C@@H](O)[C@H](O)[C@H]4O[C@@H]4O[C@H](CO)[C@@H](O)[C@H](O)[C@H]4O)C(C)(C)[C@@H]3CC[C@]12C` [Ginsenoside Rd] + CCOc1ccccc1-n1c(C(C)N2CCN(C(=O)COc3ccc(Cl)cc3)CC2)nc2ccccc2c1=O [erastin], the relative cell viability was determined as 0.355.
For `O=C(Nc1ccncc1)c1cc([N+](=O)[O-])ccc1Cl` + CCOc1ccccc1-n1c(C(C)N2CCN(C(=O)COc3ccc(Cl)cc3)CC2)nc2ccccc2c1=O [erastin], the relative cell viability amounted to 0.47.
With `Cc1c(C(=O)NN2CCCCC2)nn(-c2ccc(Cl)cc2Cl)c1-c1ccc(Cl)cc1` [Rimonabant] + CCOc1ccccc1-n1c(C(C)N2CCN(C(=O)COc3ccc(Cl)cc3)CC2)nc2ccccc2c1=O [erastin] the figure was 0.581; with `C[C@]12C=CC(=O)N[C@@H]1CC[C@@H]1[C@@H]2CC[C@]2(C)[C@@H](C(=O)Nc3cc(C(F)(F)F)ccc3C(F)(F)F)CC[C@@H]12` [Dutasteride] + CCOc1ccccc1-n1c(C(C)N2CCN(C(=O)COc3ccc(Cl)cc3)CC2)nc2ccccc2c1=O [erastin], 0.573.
Consider `O=c1cc(-c2ccc(O)c(-c3c(O)cc(O)c4c(=O)cc(-c5ccc(O)cc5)oc34)c2)oc2cc(O)cc(O)c12` [Amentoflavone] + CCOc1ccccc1-n1c(C(C)N2CCN(C(=O)COc3ccc(Cl)cc3)CC2)nc2ccccc2c1=O [erastin], for which the relative cell viability came to 0.438.
Take `CCC(CC)CC1(C(=O)Nc2ccccc2SC(=O)C(C)C)CCCCC1` [Dalcetrapib] + CCOc1ccccc1-n1c(C(C)N2CCN(C(=O)COc3ccc(Cl)cc3)CC2)nc2ccccc2c1=O [erastin]: the relative cell viability stood at 0.737.
Consider `COc1cc([C@@H]2Oc3c(O)cc([C@H]4Oc5cc(O)cc(O)c5C(=O)[C@@H]4O)cc3[C@H]2CO)ccc1O` [Silychristin] + CCOc1ccccc1-n1c(C(C)N2CCN(C(=O)COc3ccc(Cl)cc3)CC2)nc2ccccc2c1=O [erastin], for which the relative cell viability was 0.584.
On to `Cc1nc2c([nH]1)c(=O)n(C)c(=O)n2Cc1ccco1` [Furafylline] + CCOc1ccccc1-n1c(C(C)N2CCN(C(=O)COc3ccc(Cl)cc3)CC2)nc2ccccc2c1=O [erastin], for which the relative cell viability amounted to 0.672.
With `O=C(O)Cn1nnc(-c2cc(N3CCC(Oc4cc(F)ccc4Br)CC3)no2)n1` + CCOc1ccccc1-n1c(C(C)N2CCN(C(=O)COc3ccc(Cl)cc3)CC2)nc2ccccc2c1=O [erastin] the figure was 0.529; with `COc1cc(N2CCN(C)CC2)ccc1Nc1ncc2c(n1)N(C1CCC1)C(=O)N(c1c(C)cccc1C)C2` + CCOc1ccccc1-n1c(C(C)N2CCN(C(=O)COc3ccc(Cl)cc3)CC2)nc2ccccc2c1=O [erastin], 0.56.
With `CC(=O)O[C@H](CC=C(C)C)C1=CC(=O)c2c(O)ccc(O)c2C1=O` [Acetyl shikonin] + CCOc1ccccc1-n1c(C(C)N2CCN(C(=O)COc3ccc(Cl)cc3)CC2)nc2ccccc2c1=O [erastin], the relative cell viability worked out at 0.617.
To `O=C(O)c1cccc(N=Nc2c(O)[nH]c3ccc(S(=O)(=O)NCc4ccc(F)cc4)cc23)c1` + CCOc1ccccc1-n1c(C(C)N2CCN(C(=O)COc3ccc(Cl)cc3)CC2)nc2ccccc2c1=O [erastin] belongs 0.544.
To `COc1cc(C(C)=O)ccc1O` [Acetovanillone] + CCOc1ccccc1-n1c(C(C)N2CCN(C(=O)COc3ccc(Cl)cc3)CC2)nc2ccccc2c1=O [erastin] belongs 0.508; to `CC(=O)Oc1cc(C(F)(F)F)ccc1C(=O)O` [Triflusal] + CCOc1ccccc1-n1c(C(C)N2CCN(C(=O)COc3ccc(Cl)cc3)CC2)nc2ccccc2c1=O [erastin], 0.751; to `O=c1oc2ccccc2cc1O` [3-Hydroxycoumarin] + CCOc1ccccc1-n1c(C(C)N2CCN(C(=O)COc3ccc(Cl)cc3)CC2)nc2ccccc2c1=O [erastin], 0.61.
Regarding `O=S(=O)(O)c1ccc2cc(N=Nc3cc(S(=O)(=O)O)c4cccnc4c3O)ccc2c1` + CCOc1ccccc1-n1c(C(C)N2CCN(C(=O)COc3ccc(Cl)cc3)CC2)nc2ccccc2c1=O [erastin], the relative cell viability stood at 0.741.
To `CC(C)c1c(C(=O)Nc2ccccc2)c(-c2ccccc2)c(-c2ccc(F)cc2)n1CC[C@@H](O)C[C@@H](O)CC(=O)O` [Atorvastatin Calcium] + CCOc1ccccc1-n1c(C(C)N2CCN(C(=O)COc3ccc(Cl)cc3)CC2)nc2ccccc2c1=O [erastin] belongs 0.357; to `CC(c1cc2ccccc2s1)N(O)C(N)=O` (stereo not given) [Zileuton] + CCOc1ccccc1-n1c(C(C)N2CCN(C(=O)COc3ccc(Cl)cc3)CC2)nc2ccccc2c1=O [erastin], 0.847.
Regarding `CCCCCCCCCCCC1=C(O)C(=O)C=C(O)C1=O` [Embelin] + CCOc1ccccc1-n1c(C(C)N2CCN(C(=O)COc3ccc(Cl)cc3)CC2)nc2ccccc2c1=O [erastin], the relative cell viability was 0.72.
With `CN1CCN(c2ccc(/C=C(\C#N)c3ccccc3Br)cc2)CC1` [DG172 (dihydrochloride)] + CCOc1ccccc1-n1c(C(C)N2CCN(C(=O)COc3ccc(Cl)cc3)CC2)nc2ccccc2c1=O [erastin] the figure was 0.672.
To `Cc1ccc(/C=C2\SC(=S)N(CCCCCC(=O)Nc3ccc(C(=O)O)c(O)c3)C2=O)cc1` + CCOc1ccccc1-n1c(C(C)N2CCN(C(=O)COc3ccc(Cl)cc3)CC2)nc2ccccc2c1=O [erastin] belongs 0.715; to `Cc1cc(N2C[C@@H](C)N[C@@H](C)C2)ncc1-c1ccc(-c2nc3c(ccn3C)c(=O)[nH]2)cc1` + CCOc1ccccc1-n1c(C(C)N2CCN(C(=O)COc3ccc(Cl)cc3)CC2)nc2ccccc2c1=O [erastin], 0.506; to `CCNC1(C(N)=O)CCN(c2ncnc3c2nc(-c2ccccc2Cl)n3-c2ccc(Cl)cc2)CC1` [Otenabant] + CCOc1ccccc1-n1c(C(C)N2CCN(C(=O)COc3ccc(Cl)cc3)CC2)nc2ccccc2c1=O [erastin], 0.441.
